Activity calls are given as the source filed them.
Experiments:
[1] = test system: Plasmodium falciparum Sir2 (PF13_0152, Sir2A); test: Plasmodium falciparum Sir2A binding compounds – biochemical, small-molecule microarray, 635 nm fluorescence, primary screen (AID 1098); conditions: fluorescence 635 nm, higher = more signal;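 further: score merges spot fluorescence intensity with its signal-to-noise ratio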
[2] = probe aDKK1 binding to arrayed compounds – biochemical, biotinylated probe, 635/667 nm fluorescence, primary screen (AID 1099); conditions: small-molecule microarray, higher = more signal;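 further: score merges 667nm spot fluorescence with signal to noise across triplicate slides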
[3] = probe aCHRDL2 binding to arrayed compounds – biochemical, biotinylated probe, 635/667 nm fluorescence, primary screen (AID 1100); conditions: small-molecule microarray, higher = more signal
[4] = change in splice reporter luminescence, either direction, cell-based, HEK293, spliceosome inhibition project, primary screen (AID 1101); conditions: HEK293 splicing luciferase reporter, 24 h, higher = more signal, called active from +8 up or from −8 down;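 further: HEK293 cells carrying a splicing-competent luciferase reporter gene; test concentration not given here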
[5] = biological target: Fibroblast growth factor 10 (Homo sapiens) (UniProt O15520); test: compounds binding fibroblast growth factor 10 – biochemical, small-molecule microarray, 635 nm fluorescence, primary screen (AID 1102); conditions: FGF10 binding, fluorescence 635 nm, higher = more signal
[6] = test system: glycogen synthase kinase-3 (GSK3A per assay name; protocol says GSK3B); test: compounds binding glycogen synthase kinase-3 – biochemical, small-molecule microarray, 635 nm fluorescence, GSK3A, primary screen (AID 1103); conditions: fluorescence 635 nm, higher = more signal; further: the record names both GSK3A and GSK3B
[7] = biological target: Epidermal growth factor receptor (Homo sapiens) (UniProt P00533); test: compounds binding epidermal growth factor receptor – biochemical, small-molecule microarray, 635 nm fluorescence, primary screen (AID 1104); conditions: EGFR binding, higher = more signal;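 further: score merges 667 nm emission intensity with spot signal to noise over triplicate slides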
[8] = biological target: Follistatin-related protein 3 (Homo sapiens) (UniProt O95633); test: compounds binding follistatin-related protein 3 – biochemical, small-molecule microarray, 635 nm fluorescence, primary screen (AID 1105); conditions: FSTL3 binding, higher = more signal;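 further: score merges emission near 667 nm and signal to noise per printed spot across three slides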
[9] = biological target: Dickkopf-related protein 1 (Homo sapiens) (UniProt O94907); test: small molecules binding DKK1 protein – biochemical, small-molecule microarray, 635 nm fluorescence scan, primary screen (AID 1106); conditions: higher = more signal;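 further: score merges emission near 667 nm with signal to noise over three replicate slides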
[10] = test system: Inhibin beta A chain (activin A); test: small molecules binding activin A – biochemical, small-molecule microarray, 635 nm fluorescence scan, primary screen (AID 1107); conditions: INHBA, higher = more signal;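 further: mouse activin A protein probed at 4.33 µg/mL on printed slides; score merges bound-protein fluorescence near 667 nm with spot signal-to-noise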
[11] = test system: Human papillomavirus type 1a protein E7 (residues 44-93); test: small molecules binding HPV E7 44-93 – biochemical, small-molecule microarray, residues 44-93, 635 nm fluorescence, primary screen (AID 1108); conditions: fluorescence 635 nm, higher = more signal;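 further: E7 fragment applied at 1 µg/mL in TBST for 1 h at 4 C; score combines spot fluorescence with its signal to noise ratio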
[12] = hepatitis C replication reporter changes, two-sided – Huh7 cells, luciferase reporter, HCV replication inhibitor project, primary screen (AID 1109); conditions: Huh7 HCV replicon luciferase reporter, 48 h; higher = more signal;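 further: huh7 hepatoma cells harbouring a luciferase neomycin HCV replicon reporter; luciferase luminescence as measure of HCV replicon replication; test concentration not given here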
[13] = biological target: Left-right determination factor 2 (Homo sapiens) (UniProt O00292); test: small molecules binding LEFTY2 protein – biochemical, small-molecule microarray, 635 nm fluorescence scan, primary screen (AID 1110); conditions: higher = more signal
[14] = biological target: Calmodulin-1 (Homo sapiens) (UniProt P0DP23); test: small molecules binding calmodulin-1 with EGTA – biochemical, small-molecule microarray, Cy5-labelled CALM1, profiling panel (AID 1111); conditions: Cy5-CALM1 binding fluorescence, higher = more signal;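 further: labelled calmodulin applied in Tris saline Tween buffer holding calcium plus EGTA and DTT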
[15] = biological target: Calmodulin-1 (Homo sapiens) (UniProt P0DP23); test: small molecules binding Ca-loaded calmodulin-1 – biochemical, small-molecule microarray, Cy5-labelled CALM1, plus calcium, artefact control for SMM control-protein annotation, profiling panel (AID 1112); conditions: Cy5-CALM1 binding fluorescence, higher = more signal;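 further: score merges spot fluorescence with signal to noise from triplicate slides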
[16] = probe aWnt5a binding to arrayed compounds – biochemical, biotinylated probe, 635/667 nm fluorescence, primary screen (AID 1113); conditions: small-molecule microarray, higher = more signal;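 further: score merges 667 nm fluorescence intensity with signal-to-noise per printed feature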
[17] = probe aShh binding to arrayed compounds – biochemical, biotinylated probe, 635/667 nm fluorescence, primary screen (AID 1114); conditions: small-molecule microarray, higher = more signal;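 further: probe is biotin-labelled aShh protein from a stem cell growth factor screen; measures binding of labelled protein to compounds printed on the slide; score merges feature fluorescence at 667 nm with signal-to-noise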
[18] = probe aNog binding to arrayed compounds – biochemical, biotinylated probe, 635/667 nm fluorescence, primary screen (AID 1115); conditions: small-molecule microarray, higher = more signal;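 further: probe is biotinylated aNog protein used at 0.15 µg/mL for 1 h at 4 C; z-score combines 667 nm fluorescence of each spot with its signal to noise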
[19] = biological target: Torsin-1A-interacting protein 1 (Homo sapiens) (UniProt Q5JTV8); test: compound microarray binding of lysate hLAP1 – cell lysate, small-molecule microarray, COS7 lysate, 635/667 nm fluorescence, primary screen (AID 1116); conditions: 635 nm fluorescence, higher = more signal
[20] = biological target: Alpha-bungarotoxin (Bungarus multicinctus) (UniProt P60615); test: compounds binding labelled alpha-BTX control protein – biochemical, small-molecule microarray, Alexa647 label, 635/667 nm fluorescence, artefact control for SMM control protein annotation, profiling panel (AID 1117); conditions: alpha-BTX-A647 binding fluorescence, higher = more signal
Alpha-bungarotoxin (Bungarus multicinctus), sequence (P60615 whole entry, looked up): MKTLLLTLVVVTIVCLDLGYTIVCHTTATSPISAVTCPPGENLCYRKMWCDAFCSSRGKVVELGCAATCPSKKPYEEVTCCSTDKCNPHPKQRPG

Left-right determination factor 2 (Homo sapiens), sequence (O00292 whole entry, looked up): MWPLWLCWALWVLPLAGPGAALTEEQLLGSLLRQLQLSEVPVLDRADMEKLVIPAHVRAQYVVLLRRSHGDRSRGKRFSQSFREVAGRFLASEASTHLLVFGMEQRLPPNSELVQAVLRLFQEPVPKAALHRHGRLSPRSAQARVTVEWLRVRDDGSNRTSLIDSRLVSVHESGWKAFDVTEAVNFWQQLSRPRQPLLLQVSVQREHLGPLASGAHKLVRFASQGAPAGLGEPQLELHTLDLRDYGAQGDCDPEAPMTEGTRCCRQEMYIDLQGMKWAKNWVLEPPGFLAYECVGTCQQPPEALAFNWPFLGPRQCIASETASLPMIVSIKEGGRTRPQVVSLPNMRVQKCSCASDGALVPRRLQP
Follistatin-related protein 3 (Homo sapiens), sequence (O95633 whole entry, looked up): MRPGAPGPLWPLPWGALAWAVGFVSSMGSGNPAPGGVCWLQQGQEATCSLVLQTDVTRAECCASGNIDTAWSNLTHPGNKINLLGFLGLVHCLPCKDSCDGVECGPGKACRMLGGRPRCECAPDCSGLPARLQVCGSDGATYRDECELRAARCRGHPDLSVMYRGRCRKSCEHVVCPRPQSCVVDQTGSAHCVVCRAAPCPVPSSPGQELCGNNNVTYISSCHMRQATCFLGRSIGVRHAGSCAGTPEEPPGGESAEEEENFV
Fibroblast growth factor 10 (Homo sapiens), sequence (O15520 whole entry, looked up): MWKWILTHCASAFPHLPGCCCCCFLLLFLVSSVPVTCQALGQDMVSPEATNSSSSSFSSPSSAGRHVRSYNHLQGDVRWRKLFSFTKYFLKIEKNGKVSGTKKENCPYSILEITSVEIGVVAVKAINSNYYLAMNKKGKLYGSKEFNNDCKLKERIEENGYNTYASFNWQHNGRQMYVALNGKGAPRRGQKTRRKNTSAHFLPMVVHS
Dickkopf-related protein 1 (Homo sapiens), sequence (O94907 whole entry, looked up): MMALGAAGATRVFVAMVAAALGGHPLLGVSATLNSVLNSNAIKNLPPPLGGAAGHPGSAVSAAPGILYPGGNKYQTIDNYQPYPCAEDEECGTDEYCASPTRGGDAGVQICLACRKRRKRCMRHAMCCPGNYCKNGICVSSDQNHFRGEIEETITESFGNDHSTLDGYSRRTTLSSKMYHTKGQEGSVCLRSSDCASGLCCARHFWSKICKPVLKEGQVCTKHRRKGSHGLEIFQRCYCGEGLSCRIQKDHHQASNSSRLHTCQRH
Torsin-1A-interacting protein 1 (Homo sapiens), sequence (Q5JTV8 whole entry, looked up): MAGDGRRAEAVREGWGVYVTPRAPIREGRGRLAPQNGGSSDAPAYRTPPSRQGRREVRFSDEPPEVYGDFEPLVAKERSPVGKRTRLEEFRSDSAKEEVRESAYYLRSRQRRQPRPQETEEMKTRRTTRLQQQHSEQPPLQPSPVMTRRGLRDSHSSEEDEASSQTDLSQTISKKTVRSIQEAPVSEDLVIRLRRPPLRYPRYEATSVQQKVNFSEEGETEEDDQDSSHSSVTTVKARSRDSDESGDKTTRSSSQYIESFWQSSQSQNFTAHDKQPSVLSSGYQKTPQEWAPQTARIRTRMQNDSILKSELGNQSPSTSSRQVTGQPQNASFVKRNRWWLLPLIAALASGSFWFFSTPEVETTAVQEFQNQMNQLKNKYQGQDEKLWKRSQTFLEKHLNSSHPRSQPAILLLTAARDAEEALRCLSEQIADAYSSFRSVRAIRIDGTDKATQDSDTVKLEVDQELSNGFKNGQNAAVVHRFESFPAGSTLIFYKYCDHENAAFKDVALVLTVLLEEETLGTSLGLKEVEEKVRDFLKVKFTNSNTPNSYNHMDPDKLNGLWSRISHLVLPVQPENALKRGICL
Epidermal growth factor receptor (Homo sapiens), sequence (P00533 whole entry, looked up): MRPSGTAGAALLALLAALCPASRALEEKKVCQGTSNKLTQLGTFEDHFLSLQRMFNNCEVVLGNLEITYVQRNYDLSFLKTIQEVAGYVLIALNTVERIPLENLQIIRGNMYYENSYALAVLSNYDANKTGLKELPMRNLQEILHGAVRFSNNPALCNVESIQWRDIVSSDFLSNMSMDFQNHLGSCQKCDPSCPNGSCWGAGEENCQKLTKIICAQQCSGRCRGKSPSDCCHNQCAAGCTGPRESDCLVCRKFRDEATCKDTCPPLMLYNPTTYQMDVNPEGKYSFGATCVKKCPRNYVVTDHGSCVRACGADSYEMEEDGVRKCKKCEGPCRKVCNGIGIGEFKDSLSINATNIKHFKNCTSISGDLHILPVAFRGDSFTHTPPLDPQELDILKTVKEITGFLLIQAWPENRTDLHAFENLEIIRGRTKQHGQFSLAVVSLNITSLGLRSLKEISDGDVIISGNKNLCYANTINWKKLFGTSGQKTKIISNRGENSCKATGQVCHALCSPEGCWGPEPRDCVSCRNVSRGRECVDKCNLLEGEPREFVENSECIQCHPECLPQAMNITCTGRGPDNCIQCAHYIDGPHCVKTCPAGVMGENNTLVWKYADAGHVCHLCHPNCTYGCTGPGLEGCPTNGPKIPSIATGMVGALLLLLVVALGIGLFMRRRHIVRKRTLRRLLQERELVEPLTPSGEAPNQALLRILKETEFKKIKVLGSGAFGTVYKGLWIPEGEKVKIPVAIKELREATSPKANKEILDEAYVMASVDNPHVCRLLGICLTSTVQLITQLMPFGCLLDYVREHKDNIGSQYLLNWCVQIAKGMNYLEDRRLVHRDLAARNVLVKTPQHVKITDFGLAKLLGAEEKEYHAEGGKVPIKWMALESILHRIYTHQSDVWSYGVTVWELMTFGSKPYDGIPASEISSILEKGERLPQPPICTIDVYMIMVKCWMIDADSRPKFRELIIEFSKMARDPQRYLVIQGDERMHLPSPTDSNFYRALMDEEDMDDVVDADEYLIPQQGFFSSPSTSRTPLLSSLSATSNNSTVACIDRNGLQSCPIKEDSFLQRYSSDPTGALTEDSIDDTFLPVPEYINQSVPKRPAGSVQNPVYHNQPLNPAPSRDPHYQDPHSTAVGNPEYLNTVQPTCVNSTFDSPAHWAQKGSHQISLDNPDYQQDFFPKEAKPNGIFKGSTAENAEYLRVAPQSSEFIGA

Row | Structure (SMILES) | composite z-score [1] | composite z-score [2] | composite z-score [3] | z-score [4] | composite z-score [5] | composite z-score [6] | composite z-score [7] | composite z-score [8] | composite z-score [9] | composite z-score [10] | composite z-score [11] | z-score [12] | composite z-score [13] | composite z-score [14] | composite z-score [15] | composite z-score [16] | composite z-score [17] | composite z-score [18] | composite z-score [19] | composite z-score [20]
1 | C=CCCN(CC#C[C@H]1Oc2ccccc2S(=O)(=O)N2CCC[C@@H]12)S(=O)(=O)c1ccc(C)cc1 | 0.327 | -0.342 | -0.289 | 3.09 (inactive) | 0.371 | 0.0464 | 0.185 | 0.485 | 0.435 | 1.45 | 0.328 | -1.92 | 0.148 | -0.498 | -0.863 | -0.0125 | 0.0048 | -0.183 | 0.631 | -0.189
2 | CC(c1ccccc1)C(O)C1C=CC2C(=O)N(c3ccccc3)C(=O)C2N1Nc1ccccc1F (stereo not given) | 0.308 | 0.535 | 1.09 | -1.02 (inactive) | 0.356 | 0.214 | -0.0346 | 0.683 | -0.526 | 0.913 | 1.4 | -1.55 | 0.0648 | -0.32 | -0.539 | 0.0485 | -0.203 | -0.453 | 1.03 | 0.667
3 | C=CCOC(=O)[C@@H]1[C@H]2C(=O)O[C@H](c3ccccc3)[C@H](c3ccccc3)N2[C@H](c2ccc(OCCOC(=O)[C@H]3C[C@H]4C(=O)N[C@@H](Cc5ccccc5)C(=O)N4[C@H]3c3ccc(O)cc3)cc2)[C@@]12C(=O)Nc1ccc(I)cc12 | 1.54 | 0.232 | 0.163 | 0.00712 (inactive) | 1.22 | 1.33 | 0.906 | 1.29 | 1.26 | -0.418 | 1.06 | -2.78 | 0.866 | -0.0584 | -1.26 | -0.135 | 0.302 | 0.116 | 1.03 | 1.66
4 | CC(C)N1C(=O)c2ccccc2[C@](C)(C(=O)NC2CC2)[C@@H]1c1ccc(CO)cc1 | 0.173 | 0.0976 | 0.151 | -0.0713 (inactive) | 0.13 | 0.821 | -0.415 | 0.507 | 0.33 | 0.926 | 0.591 | -0.479 | 0.0197 | 0.391 | -0.34 | -0.096 | -0.138 | 0.214 | 0.507 | 0.931
5 | COCCOC(=O)N1C(=O)[C@@]2(c3ccccc31)[C@H](C(=O)N1CCCCCCC1)[C@H]1C(=O)O[C@H](c3ccccc3)[C@H](c3ccccc3)N1[C@@H]2c1ccccc1OCCO | 1.72 | 2.76 | 1.66 | -0.0563 (inactive) | 1.09 | 1.29 | 1 | 1.52 | 1.5 | 2.02 | 1.36 | -1.78 | 0.941 | 2.43 | 1.43 | 0.883 | 2.65 | 2.48 | 4.19 | 2.36
6 | COC(=O)[C@@]1(Cc2ccccc2)[C@H]2c3cc(C(=O)N(C)C)n(Cc4ccccc4)c3C[C@H]2CN1C(=O)c1ccccc1 | 1.05 | 0.855 | 0.816 | -1.03 (inactive) | 0.69 | -0.0617 | -0.262 | 0.383 | -0.61 | 0.735 | 0.104 | -1.13 | -0.586 | 0.733 | 0.0453 | 0.3 | 1.63 | 0.837 | 0.706 | 0.273
7 | O=C1O[C@@H](c2ccccc2)[C@@H](c2ccccc2)N2[C@@H](c3ccc(O)cc3)[C@]3(C(=O)Nc4ccccc43)[C@@H](C(=O)N3CCCCCCC3)[C@H]12 | 2.02 | 2.5 | 1.53 | -1.29 (inactive) | 1.03 | 1.32 | 1.27 | 1.58 | 1.56 | 1.98 | 1.47 | -1.93 | 0.695 | 2.86 | 1.61 | 1.37 | 2.07 | -0.531 | 4.6 | 3.12
8 | [N-]=[N+]=Nc1ccccc1[C@H]1OC(c2ccc(OCCCO)cc2)=N[C@@]1(CCS(=O)(=O)c1ccccc1)C(=O)N1CCOCC1 | 1.5 | 1.8 | 1.46 | -0.829 (inactive) | 1.26 | 1.16 | 0.211 | 0.924 | -0.169 | 0.891 | 0.946 | 0.384 | 0.52 | 2.15 | 1.24 | 0.318 | 1.39 | 1.28 | 2.1 | 3.35
9 | C=CC[C@@]1(C(=O)NCc2ccccc2)N=C(c2ccc(OCCCO)cc2)O[C@@H]1c1ccccc1CN=[N+]=[N-] | 1.1 | 0.9 | 0.953 | 0.147 (inactive) | 1.15 | 0.0389 | -0.282 | 0.849 | 0.0805 | 0.835 | 1.41 | -2.31 | -0.511 | 1.13 | 0.429 | 0.0676 | 0.448 | 0.622 | 1.1 | 1.28
